# Assay results as given in PubChem BioAssay AID1159580 (chemical genetic matrix, 2015).
# The campaign covered roughly 5,500 compounds. About 2,000 (36%) were called active. Roughly 18% stayed inconclusive and do not appear here. Some of the results follow. Values without a mark were called inactive. Rule as the data show it: active = normalized growth mostly below about 0.91 (no sharp cut-off); inconclusive = no clear call, values can overlap the other calls; inactive = mostly above about 0.92.
# Assay: chemical genetic growth profiling, strain panel (AID 1159580);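 also: tested at 20 µM; growth read once vehicle control cultures reached saturation at 30 °C; 1 = growth at the plate median or of vehicle wells; lower values mean less growth of the strain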
# Conditions: S. cerevisiae deletion strains, growth OD
smiles,measurement,setting,value
CC(=O)NC(CCC(=O)O)C(=O)O (stereo not drawn),normalized growth,"locus YAL013W, strain DEP1, stronger effect = lower value",0.985
same,normalized growth,"locus YBR229C, strain ROT2, stronger effect = lower value",0.966
same,normalized growth,"locus YCL061C, strain MRC1, stronger effect = lower value",0.984
same,normalized growth,"locus YDL101C, strain DUN1, stronger effect = lower value",0.96
same,normalized growth,"locus YDR150W, strain NUM1, stronger effect = lower value",0.974
same,normalized growth,"locus YEL061C, strain CIN8, stronger effect = lower value",0.975
same,normalized growth,"locus YGR078C, strain PAC10, stronger effect = lower value",0.983
same,normalized growth,"locus YHR030C, strain SLT2, stronger effect = lower value",0.973
same,normalized growth,"locus YHR087W, strain rtc3, stronger effect = lower value",1.13 [resistant] (active)
same,normalized growth,"locus YJR043C, strain POL32, stronger effect = lower value",0.976
same,normalized growth,"locus YJR075W, strain HOC1, stronger effect = lower value",0.99
same,normalized growth,"locus YKL190W, strain CNB1, stronger effect = lower value",0.99
same,normalized growth,"locus YLR039C, strain RIC1, stronger effect = lower value",0.978
same,normalized growth,"locus YLR058C, strain SHM2 (second series), stronger effect = lower value",0.981
same,normalized growth,"locus YLR085C, strain ARP6, stronger effect = lower value",0.975
same,normalized growth,"locus YLR262C, strain YPT6, stronger effect = lower value",1.01
same,normalized growth,"locus YML094W, strain GIM5, stronger effect = lower value",0.981
same,normalized growth,"locus YMR219W, strain ESC1, stronger effect = lower value",0.975
same,normalized growth,"locus YMR263W, strain SAP30, stronger effect = lower value",0.987
same,normalized growth,"locus YMR307W, strain GAS1, stronger effect = lower value",1.1
same,normalized growth,"locus YNL153C, strain GIM3, stronger effect = lower value",0.978
same,normalized growth,"locus YNL298W, strain CLA4 (second series), stronger effect = lower value",0.984
same,normalized growth,"locus YNL322C, strain KRE1, stronger effect = lower value",0.984
same,normalized growth,"locus YNR030W, strain Alg12, stronger effect = lower value",1.02
same,normalized growth,"locus YOL006C, strain TOP1, stronger effect = lower value",0.964
same,normalized growth,"locus YPL055C, strain LGE1, stronger effect = lower value",1.03
same,normalized growth,"locus YPL241C, strain CIN2, stronger effect = lower value",0.973
same,normalized growth,"locus YPR135W, strain CTF4, stronger effect = lower value",0.969
